Laboratory results reported in PubChem BioAssay AID485273 (Sanford-Burnham Center for Chemical Genomics, 2010).
In all, about 330,000 compounds went through this assay and about 1,500 (0.45%) were called active. This excerpt belongs to a sample that is enriched for actives. Unmarked numbers belong to inactive results. No stated cut-off is given here; in the data, active means inhibition above about 45% (passing the limit was not always enough); inconclusive means no clear call, values can overlap the other calls.

Each compound was assayed against Ubiquitin-conjugating enzyme E2 N (Homo sapiens) (UniProt P61088) (assay: UBC13 polyubiquitin chain formation inhibitors, primary screen, biochemical, TR-FRET, uHTS (AID 485273)). Conditions: at 20 µM, stronger effect = higher value.
Sequence of Ubiquitin-conjugating enzyme E2 N (Homo sapiens) (P61088 whole entry, looked up): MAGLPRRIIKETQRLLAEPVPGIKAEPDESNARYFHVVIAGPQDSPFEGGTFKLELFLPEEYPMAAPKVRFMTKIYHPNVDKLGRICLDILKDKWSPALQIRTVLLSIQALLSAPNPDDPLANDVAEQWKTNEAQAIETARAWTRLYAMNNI

Structure (SMILES) | inhibition
CNC(=S)NNC(=O)c1ccc(N(C)C)cc1 | -10.9%
C=CCN(CC=C)CCOc1ccccc1[N+](=O)[O-] | 3.5%
OCCn1c(-c2ccccc2)csc1=Nc1ccccc1 | -10.7%
O=C(CSc1n[nH]c(-c2cccnc2)n1)Nc1ccnc2ccccc12 | 21.1%
NC(=O)NC(CC(=O)NNC(=O)c1ccccn1)c1ccc(Cl)cc1 (stereo not given) | 93.2% (active)
CC1CN(C(=O)CCC(=O)NCc2cccnc2)c2ccccc2O1 (stereo not given) | 2.3%
CC1CN(C(=O)CCC(=O)NCCCN2CCC(Cc3ccccc3)CC2)c2cc(Cl)ccc2O1 (stereo not given) | 64.4% (active)
CC(C)(C)CN1C(=O)C(=O)NC[C@H]1Cc1cccc2ccccc12 | 4%
O=c1cc(CO)oc(C(Nc2cccc([N+](=O)[O-])c2)c2ccccn2)c1O (stereo not given) | 94.8% (active)
COc1ccc(S(=O)(=O)N2CCN(CC(=O)NCC3(N4CCOCC4)CCCCC3)CC2)cc1 | -8.4%
Cc1c(C(=O)Nc2ccccc2)sc2nc3n(c(=O)c12)CCCCC3 | -3%
COc1ccc(NC(=O)c2sc3nc(C)nc(N4CCN(c5ccccn5)CC4)c3c2C)c(OC)c1 | 5.6%
CCOC(=O)[C@@H]1[C@H]2COc3cc(OC)ccc3[C@H]2N2C(=O)N(c3ccc(F)cc3)C(=O)[C@]12C | 53.6% (active)
CCN(CC)S(=O)(=O)c1cc(C(=O)Nc2ccccn2)ccc1C | -8.9%
O=C(NNC(=O)c1cc(-c2ccccc2Cl)nc2ccccc12)c1csc(N2CCOCC2)n1 | 1.5%
Cc1nc(N2CCOCC2)c2c(C)c(C(=O)Nc3ccc(C(F)(F)F)cc3)sc2n1 | 5.6%
CCCCn1c(N)c(N(CC)C(=O)c2ccccc2C(F)(F)F)c(=O)[nH]c1=O | -4.3%
COc1ccc(C(F)(F)F)cc1N/C=C\c1nnnn1-c1ccc(C)cc1 | 4.1%
C#CCOCCOCCOCCNc1nc(N2CCN(C(=O)[C@H](CCCCN)n3cc([C@@H](N)C(C)CC)nn3)CC2)nc(N2CCN(C(=O)[C@H](Cc3ccc(O)cc3)n3cc([C@@H](N)C(C)CC)nn3)CC2)n1 (stereo not given in full) | 95.9% (active)
CC(C)(CCl)C(=O)Nc1ccc(Sc2ccc(F)cc2)cc1 | 7.4%
Cc1cc(C)nc(N2C(=O)CC(Cc3ccccc3)C2=O)n1 (stereo not given) | -12.4%
COc1cc(OC)cc(-c2sc3ccc(OC)cc3c2-c2ccc3cc[nH]c3c2)c1 | 9.4%
O=C(CCCCCN1C(=O)c2cccc3cccc(c23)C1=O)NCc1ccco1 | 57.4% (active)
O=C(CCCOc1ccccc1)NCc1ccco1 | 6.4%
S=C(Cc1ccc(Cl)cc1)N1CCOCC1 | 4.3%
